From PMC7826789 (International Journal of Molecular Sciences, 2021)

test system: TYRO3; details: Compound Concentration (nM):1000
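Note: KINOMEscan scanMAX binding as percent activity remaining versus control; lower means stronger binding.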

| SMILES | Percent Control |
| --- | --- |
| Cl.O=C(Nc1ccc(Oc2ccc3[nH]c(NC(=O)c4ccccc4)nc3c2)cc1)Nc1cc(C(F)(F)F)ccc1F [GW709042A] | 94% |
| NS(=O)(=O)c1ccc(N/N=C2\C(=O)Nc3ccc(C(=O)NCCc4c[nH]cn4)cc32)cc1 [GW300660X] | 100% |
| CN1CCN(C(=O)c2ccc(NC(=O)Nc3ccc(N(C)c4ccnc(Nc5ccc(CS(C)(=O)=O)cc5)n4)cc3)cc2)CC1.Cl [GW830263A] | 92% |
| CN(C)CCNC(=O)Nc1ccc(N(C)c2ccnc(Nc3ccc(CS(C)(=O)=O)cc3)n2)cc1.Cl [GW830900A] | 85% |
| COc1cc(C)c(N(C)C(=O)CN(C)C)cc1Nc1nc(Nc2cccc(F)c2C(N)=O)c2cc[nH]c2n1 [GSK2219385] | 100% |
| CCS(=O)(=O)c1ccc(OC)c(Nc2ncc(-c3cccc(F)c3)o2)c1 [GW621970X] | 73% |
| Cc1cc(O)cc(C)c1/C=C/c1cncc(C(N)=O)c1 [GW435821X] | 100% |
| COc1ccc(COc2ccc(Cc3cnc(N)nc3N)cc2OC)cc1 [GW632580X] | 71% |
| COc1cc(/C=N/Nc2ncnc3[nH]ncc23)ccc1O [GW578748X] | 99% |
| NS(=O)(=O)c1ccc(N/N=C2\C(=O)Nc3ccc(Cl)cc32)cc1 [GW280670X] | 100% |
| CN(C)c1cc2c(Nc3ccc4c(cnn4Cc4ccccc4)c3)ncnc2cn1 [GW282974X] | 100% |
| COc1cc(C=NNc2ncnc3c2cnn3-c2ccccc2)ccc1O [GW513184X] | 100% |
| CC(C)COC(=O)c1ccc2c(c1)/C(=C/Nc1ccc(S(N)(=O)=O)cc1)C(=O)N2 [GW416981X] | 100% |
| C[C@@H](Oc1cc(-n2cnc3ccc(OC4CCN(C)CC4)cc32)sc1C(N)=O)c1ccccc1Cl [GSK579289A] | 92% |
| COC(=O)Nc1nc2ccc(Oc3ccc(NC(=O)Nc4cc(C(F)(F)F)ccc4F)cc3)cc2s1.Cl [GW693917A] | 71% |
| O=C1Nc2ccc(C(=O)c3ccco3)cc2C1=Cc1cc(Cl)c(O)c(Cl)c1 [GW406108X] | 86% |
| Cl.O=S1CCN(Cc2ccc(-c3ccc4ncnc(Nc5ccc(OCc6ccccc6)c(F)c5)c4c3)o2)CC1 [GW576924A] | 100% |
| CC1=C(C(=O)Nc2ccc3[nH]ncc3c2)C(c2ccc(Cl)c(Cl)c2)CC(=O)N1 (stereo not shown) [GSK299115A] | 89% |
| O=C(Nc1n[nH]c2nc(-c3ccc(O)cc3)c(Br)cc12)C1CC1 [SB-725317] | 100% |
| COc1ccc2cc(-c3c(-c4ccncc4)nc(-c4ccc(S(C)(=O)=O)cc4C)n3C)ccc2c1 [SB-633825] | 72% |
| COc1cc2ncnc(Nc3ccc4c(cnn4Cc4ccccc4)c3)c2cc1OC.Cl [GW282449A] | 51% |
| Cl.c1ccc(Cc2nc3ccc(Nc4ncnc5ccccc45)cc3[nH]2)cc1 [GR269666A] | 90% |
| NS(=O)(=O)c1ccc(N/N=C2\C(=O)Nc3ccc(-c4cnco4)cc32)cc1 [GW276655] | 40% |
| COc1ccc2[nH]c3c4[nH]c5ccc(OC)cc5c4c4c(c3c2c1)C(=O)NC4=O [GW296115X] | 71% |
| CCc1ccc(Oc2nccc(-c3c(-c4ccc(F)cc4)ncn3C3CCNCC3)n2)cc1 [SB-242719] | 62% |
| CC1=C(C(=O)Nc2ccc3[nH]ncc3c2)C(c2ccc3ccccc3c2)CC(=O)N1 (stereo not shown) [GSK270822A] | 83% |
| NS(=O)(=O)c1ccc(Nc2ncc(-c3ccccc3)o2)cc1 [GW572399X] | 100% |
| C/C(Nc1ccc(S(N)(=O)=O)cc1)=C1/C(=O)Nc2ccccc21 [GW335962X] | 100% |
